# Test results from PubChem BioAssay.
# Several values for one entry are separate records, joined by “and”; a condition that tells them apart may be missing. Equal values may be shown once. For some assays here: Potency and affinity values are given separately. Activity calls are given as the source filed them.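 The calls were made as follows, unless noted: active = compound that reduces growth-factor-driven endothelial tube area in a mixed cell culture, no cutoff stated; inactive = the rest.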
# Assays:
# [1] = stimulators of nuclear beta-catenin in C2C12, primary screen, imaging, WNT3A-conditioned medium, mouse C2C12, NPC library (AID 1117326; in the data active = nuclear beta-catenin stimulation mostly above about 4.2%, no sharp cut-off; inactive = mostly below about 10%); conditions: stronger effect = higher value
# [2] = stimulators of insulin release from INS-1E, primary screen, cell-based, 5 mM glucose, NPC library (AID 1117329;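 active = compound raises insulin release from rat beta cells at 5 mM glucose, no numeric limit stated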); conditions: rat INS-1E insulin secretion, at 10 µM, stronger effect = higher value
# [3] = growth inhibition of GSK3B-pretreated HCT116 cells – cell-based, CellTiter-Glo, 0.2 to 20 µM (AID 1117336;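 active = compounds lowering colon cancer cell viability after pretreatment blocking the GSK3B kinase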); conditions: HCT116 viability after GSK3B inhibitor, at 20 µM, stronger effect = higher value
# [4] = inhibition of endothelial tube formation, primary screen, imaging, VEGF stimulated, CD31 staining, tube area, NPC library (AID 1117340); conditions: VEGF-stimulated ADSC/ECFC co-culture, at 10 µM, stronger effect = higher value
# [5] = glucagon-like peptide 1 release enhancers, primary assay, NCI-H716 cell line, NPC library (AID 1117341;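 active = compound raises GLP1 secretion from the human gut endocrine cells, with no numeric limit stated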); conditions: NCI-H716 cells, at 10 µM, stronger effect = higher value
# [6] = HCT116 colon cancer cell growth inhibition, primary screen, CellTiter-Glo luminescence, NPC library (AID 1117342;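 active = compounds that lower survival of HCT116 colon cancer cells in the luminescence readout, no numeric limit stated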); conditions: at 20 µM (top of the series)
# [7] = CellTiter-Glo luminescent readout of SW480 viability loss, NPC library primary (AID 1117343;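 active = compounds that lower viability of the colon cancer cells in the luminescence readout, with no numeric limit stated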); conditions: CellTiter-Glo luminescence; at 20 µM (top of the series)
# [8] = decreased DLD-1 cellular survival, CellTiter-Glo luminescent readout, NPC compound collection, primary HTS (AID 1117346;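 active = compounds that lower survival of DLD-1 colon cancer cells in the luminescence readout, no cutoff given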); conditions: DLD-1 viability, CellTiter-Glo luminescence; at 20 µM (top of the series)
# [9] = polyglutamine-triggered caspase-3 activation inhibitors, cell-based (AID 1583); conditions: polyglutamine-induced caspase-3 activation, cell assay; stronger effect = higher value;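 tested at 10 µM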
# [10] = suppressors of polyQ aggregation in yeast, 75Q-TubU reporter (AID 1593); conditions: Yeast 75Q polyglutamine aggregation reporter
# [11] = rescue of polyQ-huntingtin neuronal dysfunction in worms, whole organism, C. elegans mechanosensory neurons, N-terminal huntingtin (AID 1599); conditions: touch response, stronger effect = higher value
# [12] = inhibitors of mitochondrial cytochrome c release, biochemical, purified mitochondria (AID 1603); conditions: stronger effect = lower value;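 also: mouse liver mitochondria challenged with calcium chloride; signal normalized to the plate average as 100%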
# [13] = inhibitors of polyQ protein aggregation (AID 1604); conditions: polyglutamine-induced protein aggregation inhibition assay; stronger effect = higher value; tested at 2.5 µM
# [14] = enhancers of glutamate uptake in motor neurons, MN-1 cell line (AID 1612); conditions: MN-1 motor neuron cells, stronger effect = higher value;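 also: tested at 1 µM final; 0% = mean of DMSO vehicle wells on each plate; positive means more glutamate uptake than control and negative means less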
# [15] = reducers of polyQ inclusions in PC12 cells, cell-based, NGF-treated PC12, GFPQ80 (AID 1614); conditions: PC12 NGF-treated GFP-polyQ80 inclusion reduction;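 also: lower means fewer inclusions and 0 means no inclusions at all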
# [16] = suppressors of polyglutamine aggregation in yeast, 75Q-TubH (AID 1616); conditions: S. cerevisiae 75Q-TubH polyglutamine aggregation suppression; stronger effect = higher value
# [17] = circadian clock period modulators, cell-based, LOPAC library, luminescence reporter (AID 2774; call rule not given here;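 also: values are relative to mean of DMSO wells on each plate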); conditions: circadian reporter cells, at 7 µM, actives lie on both sides
# [18] = liver-stage malaria parasite growth inhibition, primary screen, cell-based, HepG2, luciferase luminescence, HepG2 viability (AID 624349; in the data active = parasite load remaining mostly below about 12%, no sharp cut-off; inactive = mostly above about 10%;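 also: 100% = mean of DMSO negative control wells on the same plate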); conditions: P. berghei liver stage in HepG2, luciferase luminescence, concentration not given here; parasite load remaining: stronger effect = lower value; viability: measured here: HepG2 viability without parasites
# [19] = test system: Hepatitis C virus NS3 helicase; assay: HCV NS3 helicase inhibitors, primary screen, biochemical, fluorescence polarization, LOPAC1280 library (AID 687035; in the data active = inhibition above about 37%); conditions: Purified HCV NS3 helicase, Cy5-dT15 ssDNA binding fluorescence polarization; stronger effect = higher value; concentration not given here
# [20] = Cy5 fluorescence quenching or enhancement artefacts, artefact control for HCV NS3 helicase inhibitor project, biochemical, LOPAC1280 (AID 687037; call rule not given here); conditions: Cy5-DNA-NS3h complex fluorescence interference counterscreen
# [21] = biological target: 6-phosphogluconate dehydrogenase, decarboxylating (Homo sapiens) (UniProt P52209); assay: 6PGD enzyme inhibitors, primary screen, biochemical, human, recombinant enzyme, NADPH absorbance (AID 1159550;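 active = at least 20% inhibition of 6-phosphogluconate dehydrogenase activity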); conditions: recombinant 6PGD, NADPH absorbance 341 nm; at 10 µM; stronger effect = higher value
# [22] = differential killing of epithelial or mesenchymal cells, primary screen, imaging, PC-3E GFP, TEM4-18 mCherry, co-culture (AID 1345086;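 active = compounds killing one labelled cell type while sparing the other, by normalised counts and ratio limits, not self-fluorescent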;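 also: cells exposed to compound for 72 h before imaging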;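 as to red/green cell ratio (normalised): normalised mesenchymal count divided by normalised epithelial count so high means epithelial killing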); conditions: imaging cell counts, at 1 µM
# [23] = test system: Aerobactin synthetase IucA (Klebsiella pneumoniae hvKP1); assay: Biochemical IucA enzyme inhibition primary screen of the Spectrum library (AID 1346200; call rule not given here;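 also: 100% = wells without compound and 0% = wells lacking enzyme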); conditions: malachite green pyrophosphate, A620, at 8 µM, stronger effect = lower value
# [24] = test system: Aerobactin synthetase IucA (Klebsiella pneumoniae, hypervirulent); assay: IucA enzyme inhibition, biochemical, LOPAC library, absorbance readout (AID 1346212; call rule not given here;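 also: 100% = no compound wells and 0% = no enzyme wells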); conditions: IucA enzyme assay, absorbance (OD) readout; stronger effect = lower value;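 tested at 8 µM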
# [25] = sensitizers of A549 cells to miR-34 induction, primary screen, imaging, A549 dox-inducible miR-34, nuclei and caspase counts (AID 1347080;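 active = compounds whose cell count with miR-34 switched on is under 0.7 times the count with it off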); conditions: A549 miR-34 inducible, Hoechst nuclei count, 48 h
# [26] = phospholipid biosynthesis inhibitors in animal cells, primary screen, cell-based, LOPAC library, screen 4 (AID 1347384; call rule not given here); conditions: phospholipid biosynthesis inhibition screen, at 10 µM
# [27] = survival rescue of mitochondrial mutant cells in low glucose, primary screen, MELAS cybrids, Rieske KO mouse fibroblasts, CellTiter-Glo (AID 1508586;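 active = mean z-score across replicates of 1.96 or higher in either the MELAS or the Rieske mutant cell line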;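 also: z relative to plate mean and SD of compound and empty wells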)
# [28] = biological target: NAD(+) hydrolase SARM1 (Homo sapiens) (UniProt Q6SZW1); assay: SARM1 TIR NADase inhibitors, cell lysate, NAD-Glo luminescence (AID 1508614;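 active = compound whose remaining NAD level is above about 45 nM, limit read from the data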;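 also: higher remaining NAD means stronger inhibition of SARM1 NADase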); conditions: SAM-TIR HEK293T lysate NADase, at 1 µM, stronger effect = higher value
# [29] = biological target: Mitogen-activated protein kinase 7 (Homo sapiens) (UniProt Q13164); assay: ERK5 transactivation activators in reporter cells, primary screen, cell-based, HTS (AID 1508626;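 active = luciferase signal above three times the same-plate solvent-only control wells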;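 also: luciferase driven by Gal4-ERK5 fusion binding five Gal4 sites before minimal TATA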); conditions: HeLa Gal4-ERK5 transactivation, 18 h, at 5 µM, stronger effect = higher value
# [30] = viability rescue of complex I mutant cybrids, primary screen, cell-based, galactose medium, ATP luminescence (AID 1645843;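 active = z-score of at least 1.8 in each of two replicates, scored against plate mean and spread of sample wells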;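 also: positive z means more ATP and so rescue of galactose-driven cybrid death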); conditions: complex I mutant cybrid cells, 72 h, stronger effect = higher value
# Chain of NAD(+) hydrolase SARM1 (Homo sapiens) (Q6SZW1 whole entry, looked up, the tested form may be a part): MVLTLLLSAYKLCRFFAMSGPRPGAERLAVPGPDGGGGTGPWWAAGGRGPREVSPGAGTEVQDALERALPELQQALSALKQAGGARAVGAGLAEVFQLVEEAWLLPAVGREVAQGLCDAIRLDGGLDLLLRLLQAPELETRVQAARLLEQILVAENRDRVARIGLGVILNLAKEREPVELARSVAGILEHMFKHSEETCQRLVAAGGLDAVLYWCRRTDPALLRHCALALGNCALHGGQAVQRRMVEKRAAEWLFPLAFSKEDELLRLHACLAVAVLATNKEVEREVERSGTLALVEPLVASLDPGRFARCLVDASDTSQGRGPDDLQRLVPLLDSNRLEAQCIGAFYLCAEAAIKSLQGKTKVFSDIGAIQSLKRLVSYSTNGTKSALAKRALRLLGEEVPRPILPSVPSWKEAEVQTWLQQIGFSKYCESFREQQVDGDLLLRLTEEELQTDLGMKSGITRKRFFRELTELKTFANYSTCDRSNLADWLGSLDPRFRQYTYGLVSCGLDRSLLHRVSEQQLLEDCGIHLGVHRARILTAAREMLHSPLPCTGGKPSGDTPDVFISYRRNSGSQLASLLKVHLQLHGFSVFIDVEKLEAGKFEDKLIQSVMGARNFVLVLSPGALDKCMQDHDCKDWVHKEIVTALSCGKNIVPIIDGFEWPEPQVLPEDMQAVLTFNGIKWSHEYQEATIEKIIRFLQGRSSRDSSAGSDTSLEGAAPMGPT
# Chain of 6-phosphogluconate dehydrogenase, decarboxylating (Homo sapiens) (P52209 whole entry, looked up): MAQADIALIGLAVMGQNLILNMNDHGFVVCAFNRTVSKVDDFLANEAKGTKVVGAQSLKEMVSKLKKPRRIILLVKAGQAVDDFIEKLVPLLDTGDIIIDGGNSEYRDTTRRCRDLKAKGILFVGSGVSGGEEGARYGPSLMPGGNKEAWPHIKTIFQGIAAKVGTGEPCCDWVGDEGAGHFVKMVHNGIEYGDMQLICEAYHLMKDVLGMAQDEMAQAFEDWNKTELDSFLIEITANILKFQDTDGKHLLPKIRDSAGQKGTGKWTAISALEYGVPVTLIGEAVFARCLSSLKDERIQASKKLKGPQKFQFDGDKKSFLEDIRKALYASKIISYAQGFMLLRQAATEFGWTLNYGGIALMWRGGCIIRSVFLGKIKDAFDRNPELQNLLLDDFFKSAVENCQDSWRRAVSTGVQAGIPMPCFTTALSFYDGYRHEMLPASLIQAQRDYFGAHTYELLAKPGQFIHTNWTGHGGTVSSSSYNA
# Chain of Mitogen-activated protein kinase 7 (Homo sapiens) (Q13164 whole entry, looked up, the tested form may be a part): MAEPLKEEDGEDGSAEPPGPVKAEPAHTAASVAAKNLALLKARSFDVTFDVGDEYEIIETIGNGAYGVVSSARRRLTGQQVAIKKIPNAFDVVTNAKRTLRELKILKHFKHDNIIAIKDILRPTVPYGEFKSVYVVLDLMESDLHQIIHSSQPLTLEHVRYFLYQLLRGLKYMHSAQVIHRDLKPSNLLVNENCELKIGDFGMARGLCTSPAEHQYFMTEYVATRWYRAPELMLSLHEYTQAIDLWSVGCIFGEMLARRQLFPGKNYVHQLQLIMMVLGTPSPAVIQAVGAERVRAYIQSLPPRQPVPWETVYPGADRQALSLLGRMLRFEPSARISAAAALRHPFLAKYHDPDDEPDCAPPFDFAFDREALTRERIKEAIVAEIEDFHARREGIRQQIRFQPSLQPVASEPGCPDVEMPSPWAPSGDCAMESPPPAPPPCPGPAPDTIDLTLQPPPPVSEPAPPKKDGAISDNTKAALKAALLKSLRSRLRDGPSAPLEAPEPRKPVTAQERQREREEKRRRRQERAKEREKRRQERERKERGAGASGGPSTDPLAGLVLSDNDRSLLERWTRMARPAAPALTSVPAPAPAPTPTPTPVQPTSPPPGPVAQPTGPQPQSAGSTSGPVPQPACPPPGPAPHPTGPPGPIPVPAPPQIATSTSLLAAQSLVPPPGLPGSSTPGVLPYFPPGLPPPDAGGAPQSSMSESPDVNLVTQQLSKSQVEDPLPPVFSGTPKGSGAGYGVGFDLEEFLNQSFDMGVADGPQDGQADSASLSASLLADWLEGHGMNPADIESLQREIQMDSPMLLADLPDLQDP
smiles,measurement,setting,value
NCCS[As](SCCN)c1ccc(Nc2nc(N)nc(N)n2)cc1,nuclear beta-catenin stimulation,[1]; at 10 µM,-1.4% (inactive)
same,nuclear beta-catenin stimulation,"[1]; stimulation, at 2 µM",-0.4%
same,insulin secretion stimulation,[2],0.6% (inactive)
same,viability decrease,[3],-8.2% (inactive)
same,tube area decrease,[4],21.9% (inactive)
same,GLP1 secretion stimulation,[5],-3.3% (inactive)
same,inhibition of viability,[6],0.1% (inactive)
same,viability decrease (inhibition),[7],-3.2% (inactive)
same,viability decrease (inhibition),[8],-34.2% (inactive)
CN1C(=S)CN=C(c2ccccc2)c2cc(Cl)ccc21,nuclear beta-catenin stimulation,[1]; at 10 µM,-0.4% (inactive)
same,nuclear beta-catenin stimulation,"[1]; stimulation, at 2 µM",3.4%
same,insulin secretion stimulation,[2],1.75% (inactive)
same,viability decrease,[3],65.8% (active)
same,tube area decrease,[4],6.8% (inactive)
same,GLP1 secretion stimulation,[5],1.6% (inactive)
same,inhibition of viability,[6],50.3% (active)
same,viability decrease (inhibition),[7],77.5% (active)
same,viability decrease (inhibition),[8],32.7% (inactive)
CC(C)(C)NCC(O)c1cc(Cl)c(N)c(C(F)(F)F)c1 (stereo not drawn),nuclear beta-catenin stimulation,[1]; at 10 µM,0.4% (inactive)
same,nuclear beta-catenin stimulation,"[1]; stimulation, at 2 µM",1%
same,insulin secretion stimulation,[2],-1.6% (inactive)
same,viability decrease,[3],-16.8% (inactive)
same,tube area decrease,[4],-0.3% (inactive)
same,GLP1 secretion stimulation,[5],-2.3% (inactive)
same,inhibition of viability,[6],10.6% (inactive)
same,viability decrease (inhibition),[7],5.9% (inactive)
same,viability decrease (inhibition),[8],-1.7% (inactive)
O=C(O)COc1ccccc1,nuclear beta-catenin stimulation,[1]; at 10 µM,1.6% (inactive)
same,nuclear beta-catenin stimulation,"[1]; stimulation, at 2 µM",0.3%
same,insulin secretion stimulation,[2],-2.7% (inactive)
same,viability decrease,[3],-4.9% (inactive)
same,tube area decrease,[4],-5.1% (inactive)
same,GLP1 secretion stimulation,[5],0.4% (inactive)
same,inhibition of viability,[6],-0.7% (inactive)
same,viability decrease (inhibition),[7],-15.1% (inactive)
same,viability decrease (inhibition),[8],-15.4% (inactive)
CCC(C)(C)c1ccc(O)cc1,nuclear beta-catenin stimulation,[1]; at 10 µM,0.6% (inactive)
same,nuclear beta-catenin stimulation,"[1]; stimulation, at 2 µM",-0.2%
same,insulin secretion stimulation,[2],-1% (inactive)
same,viability decrease,[3],-20.2% (inactive)
same,tube area decrease,[4],9.4% (inactive)
same,GLP1 secretion stimulation,[5],6.1% (inactive)
same,inhibition of viability,[6],0.6% (inactive)
same,viability decrease (inhibition),[7],-13% (inactive)
same,viability decrease (inhibition),[8],-2.4% (inactive)
O=c1c(C2CC(c3ccc(-c4ccc(Br)cc4)cc3)Cc3ccccc32)c(O)sc2ccccc12 (stereo not drawn),nuclear beta-catenin stimulation,[1]; at 10 µM,0% (inactive)
same,nuclear beta-catenin stimulation,"[1]; stimulation, at 2 µM",-2.4%
same,insulin secretion stimulation,[2],1.05% (inactive)
same,viability decrease,[3],117% (active)
same,tube area decrease,[4],34.2% (inactive)
same,GLP1 secretion stimulation,[5],4.8% (inactive)
same,inhibition of viability,[6],123% (active)
same,viability decrease (inhibition),[7],157% (active)
same,viability decrease (inhibition),[8],101% (active)
CCOC(=O)NC(O)C(Cl)(Cl)Cl (stereo not drawn),nuclear beta-catenin stimulation,[1]; at 10 µM,-0.2% (inactive)
same,nuclear beta-catenin stimulation,"[1]; stimulation, at 2 µM",2.2%
same,insulin secretion stimulation,[2],0.3% (inactive)
same,viability decrease,[3],-4.2% (inactive)
same,tube area decrease,[4],-20.4% (inactive)
same,GLP1 secretion stimulation,[5],0.8% (inactive)
same,inhibition of viability,[6],-2.5% (inactive)
same,viability decrease (inhibition),[7],16.2% (inactive)
same,viability decrease (inhibition),[8],4.55% (inactive)
CCCCNC(C)(C)[P+](=O)O,nuclear beta-catenin stimulation,[1]; at 10 µM,-0.8% (inactive)
same,nuclear beta-catenin stimulation,"[1]; stimulation, at 2 µM",-0.8%
same,insulin secretion stimulation,[2],-2.5% (inactive)
same,viability decrease,[3],-0.6% (inactive)
same,tube area decrease,[4],-26.4% (inactive)
same,GLP1 secretion stimulation,[5],-3.9% (inactive)
same,inhibition of viability,[6],-4.7% (inactive)
same,viability decrease (inhibition),[7],1.4% (inactive)
same,viability decrease (inhibition),[8],-4.2% (inactive)
Nc1ccccc1,nuclear beta-catenin stimulation,[1]; at 10 µM,0.6% (inactive)
same,nuclear beta-catenin stimulation,"[1]; stimulation, at 2 µM",2%
same,insulin secretion stimulation,[2],-2.4% (inactive)
same,viability decrease,[3],4.9% (inactive)
same,tube area decrease,[4],-9.5% (inactive)
same,GLP1 secretion stimulation,[5],1.1% (inactive)
same,inhibition of viability,[6],-9.9% (inactive)
same,viability decrease (inhibition),[7],59.6% (active)
same,viability decrease (inhibition),[8],26.8% (inactive)
CC(Cc1ccccc1)N(C)Cc1ccco1 (stereo not drawn),nuclear beta-catenin stimulation,[1]; at 10 µM,-0.5% (inactive)
same,nuclear beta-catenin stimulation,"[1]; stimulation, at 2 µM",0.7%
same,insulin secretion stimulation,[2],2.3% (inactive)
same,viability decrease,[3],-12.2% (inactive)
same,tube area decrease,[4],25.5% (inactive)
same,GLP1 secretion stimulation,[5],0.1% (inactive)
same,inhibition of viability,[6],8.5% (inactive)
same,viability decrease (inhibition),[7],4.3% (inactive)
same,viability decrease (inhibition),[8],-1.8% (inactive)
CC(C)(C)NCC(O)c1ccccc1Cl (stereo not drawn),inhibition,[9],4.55%
same,score,[10],1.29
same,rescue above control,[11],-6.12
same,cytochrome c release ratio,[12],0.96
same,inhibition of aggregation,[13],72.5%
same,glutamate uptake change,[14],2.34%
same,inclusion score,[15],2
same,aggregation suppression score,[16],1.28
same,period change,[17],-0.125 h (inactive)
same,parasite load remaining,[18],85.5% (inactive) and 23.5% (inactive)
same,viability,[18],91.9% and 68.5%
same,inhibition,[19],-4% (inactive)
same,fluorescence ratio (interference),[20],1 (inactive)
same,nuclear beta-catenin stimulation,[1]; at 10 µM,-0.7% (inactive)
same,nuclear beta-catenin stimulation,"[1]; stimulation, at 2 µM",-0.7%
same,insulin secretion stimulation,[2],-1.2% (inactive)
same,viability decrease,[3],-32.4% (inactive)
same,tube area decrease,[4],5.2% (inactive)
same,GLP1 secretion stimulation,[5],0.9% (inactive)
same,inhibition of viability,[6],-0.17% (inactive)
same,viability decrease (inhibition),[7],-2.1% (inactive)
same,viability decrease (inhibition),[8],-14.4% (inactive)
same,inhibition,[21],14% (inactive)
same,red/green cell ratio (normalised),[22]; actives lie on both sides,0.9 (inactive)
same,normalised cell number,[22]; measured here: epithelial PC-3E GFP cell survival,1.07
same,normalised cell number,[22]; measured here: mesenchymal TEM4-18 mCherry cell survival,0.97
same,activity remaining,[23],102% (inactive)
same,remaining activity,[24],113% (inactive)
same,fold change,[25]; stronger effect = lower value,0.985 (inactive) and 0.856 (inactive)
same,fold change,[25]; measured here: relative caspase fold change +Dox/-Dox,1.26 and 1.33
same,cell count,"[25]; measured here: total cells with miR-34 induction, stronger effect = lower value",10200 and 9170
same,cell count,[25]; measured here: total cells without miR-34 induction,10400 and 10700
same,outcome,[26],inactive
same,z-score,"[27]; MELAS cybrid survival, CellTiter-Glo 48 h, stronger effect = higher value",-0.495 (inactive) and -0.187 (inactive)
same,z-score,"[27]; Rieske KO mouse fibroblast survival, CellTiter-Glo 72 h",0.0224 and -0.446
same,remaining NAD,[28],10 nM (inactive)
same,luciferase signal,[29],24 AU (inactive)
same,z-score,[30],0.29 (inactive) and 0.245 (inactive)
